Reference: PubChem BioAssay (Tox21)
The source made the active and inactive calls. Calls come from the whole dose curve; as a rule, active = well fitted curve in the direction sought with a large enough effect in the repeat runs; inconclusive = weak or mixed curves; inactive = flat fitted curve, though single readings scatter.

Tests used:
[1] = qHTS assay to test for compound auto fluorescence at 535 nm (green) in HEK293 cells (AID 720680)
[2] = qHTS assay to test for compound auto fluorescence at 460 nm (blue) in HEK293 cell free culture (AID 720681)
How it was run: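 Blue fluorescence (Ex 405/Em 460 nm, triamterene-equivalent) was read immediately after pin transfer of compound or DMSO into medium (DMEM, 10% FBS) without cells.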

[3] = qHTS assay to test for compound auto fluorescence at 535 nm (green) in HEK293 cell free culture (AID 720682)
How it was run: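 Compounds were pin-transferred into cell-free DMEM with 10% FBS, and green fluorescence was read at excitation 485 nm and emission 535 nm. Intensities were expressed as fluorescein-equivalent values.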

[4] = qHTS assay to test for compound auto fluorescence at 590 nm (red) in HEK293 cell free culture (AID 720683)
How it was run: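 Red-channel autofluorescence of compounds in culture medium (DMEM, 10% FBS), no cells, measured at 540/590 nm. Rose Bengal sodium is the reference fluorophore for equivalence.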

[5] = qHTS assay to test for compound auto fluorescence at 590 nm (red) in HepG2 cell free culture (AID 720684)
How it was run: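 Steps: dispense MEM/10% FBS medium, no cells; pin compound or DMSO vehicle; read red channel, Ex/Em 540/590 nm. Output given as Rose Bengal sodium equivalents.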

[6] = qHTS assay to test for compound auto fluorescence at 460 nm (blue) in HepG2 cell free culture (AID 720685)
How it was run: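 Compound (23 nL) or DMSO pinned into cell-free MEM with 10% FBS; blue fluorescence read at 405/460 nm excitation/emission, expressed as auto-fluorescence equivalency to triamterene.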

[7] = qHTS assay to test for compound auto fluorescence at 535 nm (green) in HepG2 cell free culture (AID 720686)
[8] = qHTS assay to test for compound auto fluorescence at 460 nm (blue) in HepG2 cells (AID 720687)
How it was run: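 Blue-channel autofluorescence (Ex/Em 405/460 nm, triamterene-equivalent) was measured after 1 hr compound exposure at 37 C, 5% CO2. Cells were HepG2, plated overnight at 37 C in MEM plus 10% FBS.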
% is set by controls: 0 for no effect and ±100 for the full control effect.

Clc1ccc(CSC(Cn2ccnc2)c2ccc(Cl)cc2Cl)cc1 (configuration not stated)
inactive: fluorescence, % of fluorescein [1] -0.0144% [at 18.6 µM] | fluorescence, % of fluorescent control [2] 0.0923% [at 18.6 µM] | activity change [3] -0.0182% [at 18.6 µM] | fluorescence, % of fluorescent control [4] 0.289% [at 18.6 µM] | fluorescence, % of Rose Bengal [5] -0.065% [at 18.6 µM] | fluorescence, % of fluorescent control [6] 0.0769% [at 18.6 µM] | fluorescence, % of fluorescein control [7] -0.107% [at 18.6 µM] | fluorescence, % of fluorescent control [8] 0.0355% [at 18.6 µM]

COc1ccc(OC)c(CC(C)N)c1 (configuration not stated)
inactive: outcome [1] | Potency [2] | outcome [3] | outcome [4] | outcome [5] | Potency [6] | outcome [7] | Potency [8]

CC(=O)Nc1ccc2c(c1)Cc1ccccc1-2
inactive: outcome [1] | Potency [2] | outcome [3] | outcome [4] | outcome [5] | Potency [6] | outcome [7] | Potency [8]

CCc1nn(C)c(C(=O)NCc2ccc(C(C)(C)C)cc2)c1Cl
inactive: outcome [1] | Potency [2] | outcome [3] | outcome [4] | outcome [5] | Potency [6] | outcome [7] | Potency [8]

O=[N+]([O-])c1ccc2ccc3cccc4ccc1c2c34
inactive: outcome [1] | Potency [2] | outcome [3] | outcome [4] | outcome [5] | Potency [6] | outcome [7] | Potency [8]

Clc1ccc(-c2ccc(Cl)c(Cl)c2Cl)c(Cl)c1Cl
inactive: outcome [1] | Potency [2] | outcome [3] | outcome [4] | outcome [5] | Potency [6] | outcome [7] | Potency [8]

[Cd+2].[Cl-].[Cl-]
inactive: outcome [1] | Potency [2] | outcome [3] | outcome [4] | outcome [5] | Potency [6] | outcome [7] | Potency [8]

O=C(CCl)Nc1ccccc1
inactive: outcome [1] | Potency [2] | outcome [3] | outcome [4] | outcome [5] | Potency [6] | outcome [7] | Potency [8]

CC1(C)C(/C=C(\Cl)C(F)(F)F)C1C(=O)OC(C#N)c1cccc(Oc2ccccc2)c1 (configuration not stated)
inactive: outcome [1] | Potency [2] | outcome [3] | outcome [4] | outcome [5] | Potency [6] | outcome [7] | Potency [8]

CC(=O)[O-].CC(=O)[O-].[Hg+2]
inactive: outcome [1] | Potency [2] | outcome [3] | outcome [4] | outcome [5] | Potency [6] | outcome [7] | Potency [8]

Oc1ccc(C(c2ccc(O)cc2)(C(F)(F)F)C(F)(F)F)cc1
inactive: outcome [1] | Potency [2] | outcome [3] | outcome [4] | outcome [5] | Potency [6] | outcome [7] | Potency [8]

CC(C)[C@H](C(=O)O[C@H](C#N)c1cccc(Oc2ccccc2)c1)c1ccc(Cl)cc1
inactive: outcome [1] | Potency [2] | outcome [3] | outcome [4] | outcome [5] | Potency [6] | outcome [7] | Potency [8]

Clc1ccc(CO/N=C(\Cn2ccnc2)c2ccc(Cl)cc2Cl)c(Cl)c1
inactive: outcome [1] | Potency [2] | outcome [3] | outcome [4] | outcome [5] | Potency [6] | outcome [7] | Potency [8]

CC(C)[C@H](C(=O)OC(C#N)c1cccc(Oc2ccccc2)c1)c1ccc(OC(F)F)cc1 (some centres not stated)
inactive: outcome [1] | Potency [2] | outcome [3] | outcome [4] | outcome [5] | Potency [6] | outcome [7] | Potency [8]

ClC1=C(Cl)C2(Cl)C3C(Cl)C=CC3C1(Cl)C2(Cl)Cl (configuration not stated)
inactive: outcome [1] | Potency [2] | outcome [3] | outcome [4] | outcome [5] | Potency [6] | outcome [7] | Potency [8]

Oc1ccc(C2(c3ccc(O)cc3)CCCCC2)cc1
inactive: outcome [1] | Potency [2] | outcome [3] | outcome [4] | outcome [5] | Potency [6] | outcome [7] | Potency [8]

CCN(CC)C(=S)[S-].CCN(CC)C(=S)[S-].[Zn+2]
inactive: outcome [1] | Potency [2] | outcome [3] | outcome [4] | outcome [5] | Potency [6] | outcome [7] | Potency [8]

CCCCCCCCCC[N+](C)(C)CCCCCCCCCC
inactive: outcome [1] | Potency [2] | outcome [3] | outcome [4] | outcome [5] | Potency [6] | outcome [7] | Potency [8]

CN(C)C(=S)S
inactive: outcome [1] | Potency [2] | outcome [3] | outcome [4] | outcome [5] | Potency [6] | outcome [7] | Potency [8]

CCCCCCCCCCCCCC[P+](CCCCCC)(CCCCCC)CCCCCC (tested in a mixture with another compound)
inactive: outcome [1] | Potency [2] | outcome [3] | outcome [4] | outcome [5] | Potency [6] | outcome [7] | Potency [8]

Oc1ccc(C2(c3ccc(O)cc3)c3ccccc3-c3ccccc32)cc1
inactive: outcome [1] | Potency [2] | outcome [3] | outcome [4] | outcome [5] | Potency [6] | outcome [7] | Potency [8]

C=CC(=O)OCC(COC(=O)C=C)(COC(=O)C=C)COC(=O)C=C
inactive: outcome [1] | Potency [2] | outcome [3] | outcome [4] | outcome [5] | Potency [6] | outcome [7] | Potency [8]

CC(=O)[O-].CC(=O)[O-].O.O.[Cd+2]
inactive: outcome [1] | Potency [2] | outcome [3] | outcome [4] | outcome [5] | Potency [6] | outcome [7] | Potency [8]

[CH3][Hg][Cl]
inactive: outcome [1] | Potency [2] | outcome [3] | outcome [4] | outcome [5] | Potency [6] | outcome [7] | Potency [8]
